The source of these data is PubChem BioAssay.

Molecules are shown by their SMILES. Several values for one entry are separate records, joined by “and”; a condition that tells them apart may be missing. Equal values may be shown once. Records with an inconclusive call do not appear. Activity calls are given as the source filed them.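 Rule for the calls, unless noted: active = compound raises GLP1 secretion from the human gut endocrine cells, with no numeric limit stated; inactive = the rest.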

For experiment [1], the target named is ATP-dependent translocase ABCB1 (Homo sapiens) (UniProt P08183). The experiment is described as follows: P-glycoprotein substrate transport blockade – cell-based (AID 377; in the data active = fluorescence slope change above about 50%). To be noted: MDR1-expressing cells, fluorescent substrate accumulation slope; stronger effect = higher value; concentration not given here.
Experiment [2] in a line: compounds altering viability of human ES cells (AID 493140; call rule not given here;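 note: cells exposed to compounds for four days before counting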). The following applies: human embryonic stem cell survival screen; stronger effect = higher value.
Experiment [3] can be described thus: P. berghei load reduction in hepatocytes – cell-based, HepG2, luciferase luminescence, HepG2 viability, primary screen (AID 624349; in the data active = parasite load remaining mostly below about 12%, no sharp cut-off; inactive = mostly above about 10%;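 note: 100% = mean of DMSO negative control wells on the same plate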). To be noted: P. berghei liver stage in HepG2, luciferase luminescence, concentration not given here; parasite load remaining: stronger effect = lower value; viability: measured here: HepG2 viability without parasites.
Experiment [4] is described as follows: Wnt pathway potentiators raising nuclear beta-catenin – imaging, WNT3A-conditioned medium, mouse C2C12, NPC library, primary screen (AID 1117326; in the data active = nuclear beta-catenin stimulation mostly above about 4.2%, no sharp cut-off; inactive = mostly below about 10%). The following applies: stronger effect = higher value.
Experiment [5] is described as follows: stimulators of insulin release from INS-1E, primary screen, cell-based, 5 mM glucose, NPC library (AID 1117329;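 active = compound raises insulin release from rat beta cells at 5 mM glucose, no numeric limit stated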). The following applies: rat INS-1E insulin secretion, at 10 µM, stronger effect = higher value.
Experiment [6] can be described thus: growth inhibition of GSK3B-pretreated HCT116 cells – cell-based, CellTiter-Glo, 0.2 to 20 µM (AID 1117336;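 active = compounds lowering colon cancer cell viability after pretreatment blocking the GSK3B kinase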). The following applies: HCT116 viability after GSK3B inhibitor, at 20 µM, stronger effect = higher value.
A short description of experiment [7]: inhibition of endothelial tube formation, primary screen, imaging, VEGF stimulated, CD31 staining, tube area, NPC library (AID 1117340;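 active = compound that reduces growth-factor-driven endothelial tube area in a mixed cell culture, no cutoff stated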). The following applies: VEGF-stimulated ADSC/ECFC co-culture, at 10 µM, stronger effect = higher value.
A short description of experiment [8]: GLP1 release stimulators, primary, NCI-H716, NPC library (AID 1117341). The following applies: NCI-H716 cells, at 10 µM, stronger effect = higher value.
Experiment [9] is described as follows: HCT116 colon cancer cell growth inhibition, primary screen, CellTiter-Glo luminescence, NPC library (AID 1117342;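 active = compounds that lower survival of HCT116 colon cancer cells in the luminescence readout, no numeric limit stated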). The following applies: at 20 µM (top of the series). In general terms: In ATP-based viability assays light output follows the ATP content of the culture.
The nature of experiment [10]: reduced SW480 viability measured with CellTiter-Glo, NPC library, primary (AID 1117343;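 active = compounds that lower viability of the colon cancer cells in the luminescence readout, with no numeric limit stated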). The following applies: CellTiter-Glo luminescence; at 20 µM (top of the series) unless noted.
A short description of experiment [11]: NPC library primary testing for decreased DLD-1 cell viability via CellTiter-Glo (AID 1117346;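 active = compounds that lower survival of DLD-1 colon cancer cells in the luminescence readout, no cutoff given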). The following applies: DLD-1 viability, CellTiter-Glo luminescence; at 20 µM (top of the series).
A short description of experiment [12]: viability loss with induced miR-34 in A549 – imaging, A549 dox-inducible miR-34, nuclei and caspase counts, primary screen (AID 1347080;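 active = compounds whose cell count with miR-34 switched on is under 0.7 times the count with it off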). The following applies: A549 miR-34 inducible, Hoechst nuclei count, 48 h.
A short description of experiment [13]: MELAS cybrid and Rieske KO viability enhancers – cell-based, MELAS cybrids, Rieske KO mouse fibroblasts, CellTiter-Glo, primary screen (AID 1508586;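 active = mean z-score across replicates of 1.96 or higher in either the MELAS or the Rieske mutant cell line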;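 note: z relative to plate mean and SD of compound and empty wells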). The following applies: low glucose.
In experiment [14] the target is NAD(+) hydrolase SARM1 (Homo sapiens) (UniProt Q6SZW1). Briefly: blocking NAD cleavage by SARM1 SAM-TIR – cell lysate, NAD-Glo luminescence (AID 1508614;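 active = compound whose remaining NAD level is above about 45 nM, limit read from the data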;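 note: higher remaining NAD means stronger inhibition of SARM1 NADase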). To be noted: SAM-TIR HEK293T lysate NADase, at 1 µM, stronger effect = higher value.
Experiment [15] has as its target Mitogen-activated protein kinase 7 (Homo sapiens) (UniProt Q13164). Briefly: Gal4-ERK5 driven luciferase induction – cell-based, HTS, primary screen (AID 1508626;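 active = luciferase signal above three times the same-plate solvent-only control wells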;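 note: luciferase driven by Gal4-ERK5 fusion binding five Gal4 sites before minimal TATA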). To be noted: HeLa Gal4-ERK5 transactivation, 18 h, at 5 µM, stronger effect = higher value.
The nature of experiment [16]: galactose survival enhancers in mitochondrial complex I cybrids – cell-based, galactose medium, ATP luminescence, primary screen (AID 1645843;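 active = z-score of at least 1.8 in each of two replicates, scored against plate mean and spread of sample wells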;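 note: positive z means more ATP and so rescue of galactose-driven cybrid death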). The following applies: complex I mutant cybrid cells, 72 h, stronger effect = higher value.
[17] abbreviates: stronger effect = lower value, cell number ratio, induced over uninduced.
The mark [18] stands for this setting: measured here: relative caspase fold change +Dox/-Dox.
Where [19] appears, read: measured here: total cells with miR-34 induction, stronger effect = lower value.
The mark [20] stands for this setting: measured here: total cells without miR-34 induction.
The mark [21] stands for this setting: MELAS cybrid survival, CellTiter-Glo 48 h, stronger effect = higher value.
The mark [22] stands for this setting: Rieske KO mouse fibroblast survival, CellTiter-Glo 72 h.

Chain of NAD(+) hydrolase SARM1 (Homo sapiens) (Q6SZW1 whole entry, looked up, the tested form may be a part): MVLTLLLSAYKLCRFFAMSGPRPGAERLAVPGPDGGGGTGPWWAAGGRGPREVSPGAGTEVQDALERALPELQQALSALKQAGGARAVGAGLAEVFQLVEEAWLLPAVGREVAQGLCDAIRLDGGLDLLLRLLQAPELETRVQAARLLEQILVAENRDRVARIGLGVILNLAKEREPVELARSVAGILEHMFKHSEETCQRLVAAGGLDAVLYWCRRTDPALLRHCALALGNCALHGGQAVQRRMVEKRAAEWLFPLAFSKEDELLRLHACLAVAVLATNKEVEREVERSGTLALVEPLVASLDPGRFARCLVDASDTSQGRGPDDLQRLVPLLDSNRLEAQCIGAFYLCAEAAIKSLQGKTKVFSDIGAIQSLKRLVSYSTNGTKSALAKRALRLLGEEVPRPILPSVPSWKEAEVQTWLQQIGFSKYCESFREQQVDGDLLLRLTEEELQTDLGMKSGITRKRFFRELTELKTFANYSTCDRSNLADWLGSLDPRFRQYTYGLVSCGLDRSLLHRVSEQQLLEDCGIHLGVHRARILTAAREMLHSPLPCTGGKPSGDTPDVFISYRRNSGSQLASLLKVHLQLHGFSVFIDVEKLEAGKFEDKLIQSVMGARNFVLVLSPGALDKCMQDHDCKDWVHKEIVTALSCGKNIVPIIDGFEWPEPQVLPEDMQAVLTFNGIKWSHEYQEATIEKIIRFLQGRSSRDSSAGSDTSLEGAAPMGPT
Chain of ATP-dependent translocase ABCB1 (Homo sapiens) (P08183 whole entry, looked up): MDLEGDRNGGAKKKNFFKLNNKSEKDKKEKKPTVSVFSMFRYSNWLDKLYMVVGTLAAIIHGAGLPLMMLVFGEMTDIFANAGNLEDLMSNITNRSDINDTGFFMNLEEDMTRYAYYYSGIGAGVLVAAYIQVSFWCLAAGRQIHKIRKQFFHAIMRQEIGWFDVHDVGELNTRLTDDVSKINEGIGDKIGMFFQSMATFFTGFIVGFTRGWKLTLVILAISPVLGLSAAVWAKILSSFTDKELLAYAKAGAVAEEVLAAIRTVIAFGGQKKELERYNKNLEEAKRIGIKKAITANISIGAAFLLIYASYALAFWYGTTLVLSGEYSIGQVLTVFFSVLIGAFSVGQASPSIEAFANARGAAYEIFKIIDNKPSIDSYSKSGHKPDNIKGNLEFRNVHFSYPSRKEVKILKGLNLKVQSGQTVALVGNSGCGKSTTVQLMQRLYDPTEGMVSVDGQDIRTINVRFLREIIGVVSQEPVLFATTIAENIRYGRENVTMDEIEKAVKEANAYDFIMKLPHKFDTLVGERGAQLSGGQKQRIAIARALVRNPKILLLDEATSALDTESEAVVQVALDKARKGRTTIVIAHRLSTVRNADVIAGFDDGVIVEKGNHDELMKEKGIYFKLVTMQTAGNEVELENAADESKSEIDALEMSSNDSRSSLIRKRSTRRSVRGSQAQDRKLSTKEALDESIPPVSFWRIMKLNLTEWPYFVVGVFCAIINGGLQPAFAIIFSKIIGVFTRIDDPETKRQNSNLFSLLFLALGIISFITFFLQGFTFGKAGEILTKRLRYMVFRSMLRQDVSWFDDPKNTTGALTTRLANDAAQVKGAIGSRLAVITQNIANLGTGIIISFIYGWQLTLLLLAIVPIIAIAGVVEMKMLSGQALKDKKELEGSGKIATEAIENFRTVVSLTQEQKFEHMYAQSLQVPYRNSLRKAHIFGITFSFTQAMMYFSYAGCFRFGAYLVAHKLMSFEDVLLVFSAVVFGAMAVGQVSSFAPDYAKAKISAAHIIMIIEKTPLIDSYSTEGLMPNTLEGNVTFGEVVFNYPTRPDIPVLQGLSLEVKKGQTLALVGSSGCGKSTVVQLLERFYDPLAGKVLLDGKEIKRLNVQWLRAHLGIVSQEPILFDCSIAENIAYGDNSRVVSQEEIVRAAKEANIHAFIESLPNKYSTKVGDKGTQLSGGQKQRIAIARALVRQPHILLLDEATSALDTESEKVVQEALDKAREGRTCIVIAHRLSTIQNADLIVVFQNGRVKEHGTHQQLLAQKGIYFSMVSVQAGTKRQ
Chain of Mitogen-activated protein kinase 7 (Homo sapiens) (Q13164 whole entry, looked up, the tested form may be a part): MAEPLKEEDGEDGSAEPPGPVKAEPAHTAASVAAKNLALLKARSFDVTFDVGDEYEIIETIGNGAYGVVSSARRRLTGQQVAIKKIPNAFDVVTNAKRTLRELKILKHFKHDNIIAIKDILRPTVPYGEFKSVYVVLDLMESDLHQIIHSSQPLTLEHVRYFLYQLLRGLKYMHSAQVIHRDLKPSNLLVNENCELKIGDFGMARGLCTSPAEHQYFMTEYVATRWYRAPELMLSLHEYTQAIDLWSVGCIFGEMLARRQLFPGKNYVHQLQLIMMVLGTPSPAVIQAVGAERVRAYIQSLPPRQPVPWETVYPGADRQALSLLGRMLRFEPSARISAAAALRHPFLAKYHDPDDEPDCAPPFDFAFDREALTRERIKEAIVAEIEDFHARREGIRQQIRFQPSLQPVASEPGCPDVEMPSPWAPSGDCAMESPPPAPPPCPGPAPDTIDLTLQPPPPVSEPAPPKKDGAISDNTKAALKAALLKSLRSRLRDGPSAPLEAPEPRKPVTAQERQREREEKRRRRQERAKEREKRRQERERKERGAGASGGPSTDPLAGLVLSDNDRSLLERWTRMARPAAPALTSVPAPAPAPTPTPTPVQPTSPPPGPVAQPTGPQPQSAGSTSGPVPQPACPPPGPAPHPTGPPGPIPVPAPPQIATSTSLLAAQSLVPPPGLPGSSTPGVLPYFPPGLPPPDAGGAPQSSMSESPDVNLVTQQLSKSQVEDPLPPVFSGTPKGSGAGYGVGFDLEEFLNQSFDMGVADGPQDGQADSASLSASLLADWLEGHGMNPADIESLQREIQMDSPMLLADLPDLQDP

By viability is commonly meant a per cent measure of how many cells are alive, often set against a control. For the compound `Cc1ncc(C[n+]2csc(CCO)c2C)c(N)n1`, in experiment [1], the fluorescence slope change is 80.3% (active). The survival in [2] is 12.6 (inactive). In [3], the parasite load remaining was 161% (inactive) and 60.9% (inactive). In addition, in experiment [3], the viability was 98.2% and 74.9%. In addition, the nuclear beta-catenin stimulation in experiment [4] (at 10 µM) is -1.9% (inactive); in experiment [4] (stimulation, at 2 µM), -0.8%. In experiment [5], the insulin secretion stimulation was 3.8% (inactive). The viability decrease in experiment [6] is -12.9% (inactive). In addition, in experiment [7], the tube area decrease was -6.7% (inactive). For the same compound, the GLP1 secretion stimulation in experiment [8] was -1.3% (inactive). In addition, the inhibition of viability in experiment [9] was 5% (inactive). The figures for the viability decrease (inhibition) in experiment [10] and in experiment [11] were 7.9% (inactive) and 1.8% (inactive), respectively. The figures for the fold change in [12] (setting [17]) and in experiment [12] (setting [18]) were 0.836 (inactive) and 1.04, respectively. For the same compound, the cell count in experiment [12] (setting [19]) amounted to 8780; in experiment [12] (setting [20]), 10500. Further, the z-score in experiment [13] (setting [21]) was 0.823 (inactive); in [13] (setting [22]), 0.201. Further, the remaining NAD in experiment [14] is 10 nM (inactive). Moreover, the luciferase signal in [15] is 44 AU (inactive).
Consider `Cc1ccc(Cl)c(OCC(O)CNC(C)(C)C)c1` (stereo not given), for which the nuclear beta-catenin stimulation is 0.2% (inactive) in experiment [4] (at 10 µM) and 0.1% in [4] (stimulation, at 2 µM). In addition, the insulin secretion stimulation in experiment [5] is 1% (inactive). In addition, the viability decrease in [6] was -43.6% (inactive). The tube area decrease in experiment [7] is -6.8% (inactive). Besides, the GLP1 secretion stimulation in experiment [8] was 0% (inactive). In addition, the inhibition of viability in [9] is -1.43% (inactive). For the same compound, the results for the viability decrease (inhibition) in experiment [10] and in experiment [11] were -8.9% (inactive) and -15.9% (inactive), respectively. Moreover, the fold change in [12] (setting [17]) is 0.861 (inactive); in [12] (setting [18]) it was 0.19. Besides, the cell count was determined as 8600 in [12] (setting [19]) and 9990 in experiment [12] (setting [20]). The z-score in [13] (setting [21]) was 0.548 (inactive); in experiment [13] (setting [22]), -0.195; in experiment [16], 0.405 (inactive).
As to `CCOc1ccccc1OCCN[C@H](C)Cc1ccc(OC)c(S(N)(=O)=O)c1`, the parasite load remaining in [3] is 30.6% (inactive). This compound had a viability in experiment [3] of 71%. Further, the nuclear beta-catenin stimulation is 0.2% (inactive) in experiment [4] (at 10 µM) and 3% in experiment [4] (stimulation, at 2 µM). Also, the insulin secretion stimulation in experiment [5] was 1.6% (inactive). Moreover, the viability decrease in [6] was 4.2% (inactive). In addition, the tube area decrease in experiment [7] was -2.4% (inactive). The GLP1 secretion stimulation in experiment [8] was 2.3% (inactive). In addition, in [9], the inhibition of viability is 4.1% (inactive). Besides, the viability decrease (inhibition) in [10] was 6.6% (inactive); in experiment [11] it was 5.8% (inactive). Also, the fold change in [12] (setting [17]) is 0.868 (inactive); in experiment [12] (setting [18]), 1.51. Besides, the values for the cell count in experiment [12] (setting [19]) and in experiment [12] (setting [20]) were 9140 and 10500, respectively. The z-score in experiment [13] (setting [21]) was -0.622 (inactive); in experiment [13] (setting [22]), -1.24; in [16], -0.32 (inactive). Also, the remaining NAD in experiment [14] is 10 nM (inactive).
Turning to `CC[C@H](c1ccc(O)cc1)[C@@H](CC)c1ccc(O)cc1`, the parasite load remaining in experiment [3] was 16.7% (inactive). Further, the viability in experiment [3] was determined as 82%. In addition, the nuclear beta-catenin stimulation in experiment [4] (at 10 µM) was 11.6% (inactive); in [4] (stimulation, at 2 µM), 2.5%. Further, the insulin secretion stimulation in experiment [5] was 1.4% (inactive). In [6], the viability decrease is 89.6% (active). The tube area decrease in experiment [7] is 20.9% (inactive). In addition, the GLP1 secretion stimulation in [8] was 40% (active). For the same compound, the inhibition of viability in experiment [9] is 97% (active). The viability decrease (inhibition) in [10] is 118% (active); in experiment [11], 101% (active). Further, the fold change in [12] (setting [17]) is 0.78 (inactive); in experiment [12] (setting [18]), 0.948. For the same compound, the cell count in experiment [12] (setting [19]) came out at 7720; in experiment [12] (setting [20]) it was 9900. For the same compound, the z-score in experiment [13] (setting [21]) was -1.4 (inactive); in [13] (setting [22]), -0.231; in [16] it was -0.325 (inactive). Also, the remaining NAD in [14] was 10 nM (inactive).
